We go through 62 molecules from article PMC8769072, “Proteome‐scale mapping of binding sites in the unstructured regions of the human proteome” (Molecular Systems Biology, 2022).

The target of test [1] is PEX14 16-84, O75381.
Test [2] deals with PDCD6IP 360-702, Q8WUM4.
Test [3] has as its target SIN3A 295-383, Q96ST3.

Sequence of SIN3A 295-383, Q96ST3 (Q96ST3 295-383): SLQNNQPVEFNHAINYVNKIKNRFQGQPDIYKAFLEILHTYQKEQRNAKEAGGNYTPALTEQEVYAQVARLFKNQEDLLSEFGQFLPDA
Sequence of PEX14 16-84, O75381 (O75381 16-84): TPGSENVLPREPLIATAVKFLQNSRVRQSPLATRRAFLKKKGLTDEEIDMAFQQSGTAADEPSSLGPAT
Sequence of PDCD6IP 360-702, Q8WUM4 (Q8WUM4 360-702): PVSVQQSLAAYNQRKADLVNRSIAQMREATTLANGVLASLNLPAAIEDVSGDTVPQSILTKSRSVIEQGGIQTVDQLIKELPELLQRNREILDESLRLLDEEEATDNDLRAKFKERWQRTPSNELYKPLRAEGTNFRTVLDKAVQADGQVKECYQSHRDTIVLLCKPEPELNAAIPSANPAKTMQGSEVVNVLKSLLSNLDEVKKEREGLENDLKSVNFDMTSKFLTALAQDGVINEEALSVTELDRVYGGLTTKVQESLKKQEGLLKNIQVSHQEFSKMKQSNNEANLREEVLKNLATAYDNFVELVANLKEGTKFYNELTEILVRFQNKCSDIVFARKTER

B1: FAM186B, Q8IYM0 (peptide)
chain: WEEEFGREMRRQLWLE
Take B1: the “selected by phage display” value in test [1] is “confidence 2 (active)”.

B2: GTPBP1, O00178 (peptide)
chain: SEQYDSLLRQMWERMD
For the molecule B2, the “selected by phage display” value in test [1] is “confidence 2 (active)”.

B3: FNBP4, Q8N3X1 (peptide)
chain: EMGDWQEVWDENTGAY
With B3, the “selected by phage display” value in test [1] was “confidence 3 (active)”.

B4: RIMBP2, O15034 (peptide)
chain: RMDEAWEQSRAPGPVH
Regarding B4, the “selected by phage display” value in test [1] was “confidence 2 (active)”.

B5: TP73, O15350 (peptide)
chain: STATSPDGGTTFEHLW
In the case of B5, the “selected by phage display” value in test [1] was “confidence 3 (active)”.

B6: SMG7, Q92540 (peptide)
chain: VLMESLKSIWSSSMMH
As for B6, the “selected by phage display” value in test [1] is “confidence 3 (active)”.

B7: MIER2, Q8N344 (peptide)
chain: DMPFDELLALYGYEAS
On to B7, for which, in test [2], the “selected by phage display” value is “confidence 2 (active)”.

B8: IRF5, Q13568 (peptide)
chain: ELHHIWQSQQRLQPVA
In the case of B8, the “selected by phage display” value in test [1] is “confidence 3 (active)”.

B9: AATF, Q9NY61 (peptide)
chain: DPNDQVAMGRQWLAIQ
Regarding B9, the “selected by phage display” value in test [1] is “confidence 3 (active)”.

B10: GDPD4, Q6W3E5 (peptide)
chain: VVEGPWTLAALYPALP
Regarding B10, the “selected by phage display” value in test [2] is “confidence 3 (active)”.

B11: SPIDR, Q14159 (peptide)
chain: GAAASLSEAWLRAGEG
For B11, the “selected by phage display” value in test [1] was “confidence 2 (active)”.

B12: NFKBIL1, Q9UBC1 (peptide)
chain: ELEDEWQEVMGRFEGD
Consider B12, for which the “selected by phage display” value in test [1] was “confidence 4 (active)”.

B13: HSF2, Q03933 (peptide)
chain: SENESLWKEVSELRAK
Take B13: the “selected by phage display” value in test [1] is “confidence 3 (active)”.

B14: MCC, P23508 (peptide)
chain: LGRDLYPNLAEERSRW
Turning to B14, the “selected by phage display” value in test [2] was “confidence 3 (active)”.

B15: FSD1, Q9BTV5 (peptide)
chain: DDLSVEWDAMGGKVQD
With B15, the “selected by phage display” value in test [1] was “confidence 4 (active)”.

B16: SLC6A11, P48066 (peptide)
chain: FYLYPDLSRLSDPQVW
Consider B16, for which the “selected by phage display” value in test [2] is “confidence 3 (active)”.

B17: CPEB2, Q7Z5Q1 (peptide)
chain: DSLQDSWATAAGTSRI
As to B17, in test [1], the “selected by phage display” value is “confidence 3 (active)”.

B18: ZFHX4, Q86UP3 (peptide)
chain: GHPELSEAELQQLYAS
As for B18, the “selected by phage display” value in test [1] was “confidence 2 (active)”.

B19: STAM, Q92783 (peptide)
chain: LYPSTSSLLTNHQHEG
As for B19, the “selected by phage display” value in test [2] is “confidence 3 (active)”.

B20: LRRN1, Q6UXK5 (peptide)
chain: LYPPLINLWEGDSEKD
In the case of B20, the “selected by phage display” value in test [2] was “confidence 4 (active)”.

B21: TONSL, Q96HA7 (peptide)
chain: HGRYAEALEQHWQELQ
Regarding B21, the “selected by phage display” value in test [1] was “confidence 4 (active)”.

B22: CBFA2T2, O43439 (peptide)
chain: LTEREWADEWKHLDHA
As for B22, the “selected by phage display” value in test [1] is “confidence 4 (active)”.

B23: SOWAHC, Q53LP3 (peptide)
chain: SSGGGSVTLDPLEHAW
Regarding B23, in test [1], the “selected by phage display” value was “confidence 3 (active)”.

B24: CHTF18, Q8WVB6 (peptide)
chain: PPPSPEDLAELWGHGV
On to B24, for which the “selected by phage display” value in test [1] was “confidence 3 (active)”.

B25: WDFY4, Q6ZS81 (peptide)
chain: TPLWEETMLKAWQHYL
For B25, the “selected by phage display” value in test [1] is “confidence 2 (active)”.

B26: SUGP1, Q8IWZ8 (peptide)
chain: DMQLLWEKAVQQHQHG
In the case of B26, the “selected by phage display” value in test [1] was “confidence 2 (active)”.

B27: SYCE3, A1L190 (peptide)
chain: EMEKNWQELLHETKQR
Consider B27, for which, in test [1], the “selected by phage display” value was “confidence 2 (active)”.

B28: SNTA1, Q13424 (peptide)
chain: LQALLAATSTAGSQDI
As to B28, the “selected by phage display” value in test [3] was “confidence 2 (active)”.

B29: TBC1D15, Q8TC07 (peptide)
chain: LNSYEAEWDMVNTVSF
For B29, the “selected by phage display” value in test [1] was “confidence 2 (active)”.

B30: PPP1R9B, Q96SB3 (peptide)
chain: RMEKLEGYWGEAQSLA
As for B30, the “selected by phage display” value in test [1] is “confidence 3 (active)”.

B31: RIMBP3, Q9UFD9 (peptide)
chain: AGSQAQELAEAWEGAR
Consider B31, for which, in test [1], the “selected by phage display” value was “confidence 2 (active)”.

B32: DHX34, Q14147 (peptide)
chain: GLYPQLAVPDAFNSSR
B32: the “selected by phage display” value in test [2] is “confidence 2 (active)”.

B33: FOXP1, Q9H334 (peptide)
chain: TELQQLWKEVTSAHTA
Regarding B33, the “selected by phage display” value in test [1] is “confidence 3 (active)”.

B34: CBFA2T3, O75081 (peptide)
chain: HKLTEREWAEEWKHLN
Consider B34, for which the “selected by phage display” value in test [1] is “confidence 3 (active)”.

B35: MIR1-1HG, Q9H1L0 (peptide)
chain: SPASWERLLAYGWSHA
As for B35, the “selected by phage display” value in test [1] is “confidence 3 (active)”.

B36: NEDD9, Q14511 (peptide)
chain: GGLEGWWLASLHGRQG
Regarding B36, the “selected by phage display” value in test [1] is “confidence 4 (active)”.

B37: SH3YL1, Q96HL8 (peptide)
chain: YKLYPGLSSYHERVGN
As for B37, the “selected by phage display” value in test [2] is “confidence 3 (active)”.

B38: IRS1, P35568 (peptide)
chain: EDVKRHSSASFENVWL
For B38, in test [1], the “selected by phage display” value was “confidence 3 (active)”.

B39: EGFR, P00533 (peptide)
chain: SGTAGAALLALLAALA
As for B39, in test [3], the “selected by phage display” value is “confidence 2 (active)”.

B40: GPATCH2L, Q9NWQ4 (peptide)
chain: SEQNKLGELWEEMALS
For the molecule B40, the “selected by phage display” value in test [1] is “confidence 3 (active)”.

B41: ELOA2, Q8IYF1 (peptide)
chain: DLSEAWMQANYDPLSD
On to B41, for which, in test [1], the “selected by phage display” value is “confidence 3 (active)”.

B42: LENG8, Q96PV6 (peptide)
chain: DWSSQYSMVAGAGREN
In the case of B42, the “selected by phage display” value in test [1] was “confidence 3 (active)”.

B43: ETV5, P41161 (peptide)
chain: QLQEAWLAEAQVPDDE
With B43, the “selected by phage display” value in test [1] was “confidence 3 (active)”.

B44: HECW2, Q9P2P5 (peptide)
chain: SATVPDQEELGEVWQR
As to B44, the “selected by phage display” value in test [1] is “confidence 3 (active)”.

B45: TPCN1, Q9ULQ1 (peptide)
chain: EWYEEHAREQEQQRQL
Consider B45, for which, in test [1], the “selected by phage display” value was “confidence 2 (active)”.

B46: NR3C2, P08235 (peptide)
chain: SLPEGLDMERRWGQVS
Take B46: the “selected by phage display” value in test [1] is “confidence 2 (active)”.

B47: ARHGAP18, Q8N392 (peptide)
chain: ELEEEWLKEAGLSNLF
For B47, the “selected by phage display” value in test [1] is “confidence 2 (active)”.

B48: CACNA1H, O95180 (peptide)
chain: LSGEHAYLQSSWNLLD
In the case of B48, the “selected by phage display” value in test [1] was “confidence 2 (active)”.

B49: WDR13, Q9H1Z4 (peptide)
chain: MAAVWQQVLAVDARYN
For B49, in test [1], the “selected by phage display” value is “confidence 3 (active)”.

B50: KRT77, Q7Z794 (peptide)
chain: DAEERGEQALQDAWQK
Consider B50, for which the “selected by phage display” value in test [1] is “confidence 2 (active)”.

B51: ARHGAP27, Q6ZUM4 (peptide)
chain: DSHVSLETEWGQYWDE
For B51, the “selected by phage display” value in test [1] is “confidence 3 (active)”.

B52: TSHZ1, Q6ZSZ6 (peptide)
chain: YPQDSLAQIKAVYANL
With B52, in test [2], the “selected by phage display” value is “confidence 2 (active)”.

B53: TNKS1BP1, Q9C0C2 (peptide)
chain: AWIRDYSSGGSSRTLD
As to B53, the “selected by phage display” value in test [1] was “confidence 2 (active)”.

B54: DENND2D, Q9H6A0 (peptide)
chain: DFSSLLHALSFEQILQ
Turning to B54, the “selected by phage display” value in test [3] is “confidence 2 (active)”.

B55: EVI5, O60447 (peptide)
chain: VKDLEEHWQRHLARTT
With B55, the “selected by phage display” value in test [1] is “confidence 3 (active)”.

B56: AGGF1, Q8N302 (peptide)
chain: EVQTENHAPWSISDYF
Take B56: the “selected by phage display” value in test [1] is “confidence 2 (active)”.

B57: CAMTA1, Q9Y6Y1 (peptide)
chain: SWLASYLADADALPSA
Turning to B57, the “selected by phage display” value in test [1] is “confidence 3 (active)”.

B58: C9orf131, Q5VYM1 (peptide)
chain: STPLPEPHIDLELVWR
B58: the “selected by phage display” value in test [1] is “confidence 2 (active)”.

B59: PIP5K1C, O60331 (peptide)
chain: KLEHTWKALVHDGDTV
For the molecule B59, the “selected by phage display” value in test [1] was “confidence 3 (active)”.

B60: TTC31, Q49AM3 (peptide)
chain: QLWHHDYLLGHLDDEG
B60: in test [1], the “selected by phage display” value was “confidence 2 (active)”.

B61: BCORL1, Q5H9F3 (peptide)
chain: VHDAVVNDNLETIWLL
With B61, the “selected by phage display” value in test [1] is “confidence 3 (active)”.

B62: NUP62, P37198 (peptide)
chain: WSLELEDQERHFLQQA
As for B62, the “selected by phage display” value in test [1] was “confidence 2 (active)”.
